The list shows a part of the results. A number with no mark means an inactive call. No rule for the calls is given here.

For the assay, the system named is Botulinum neurotoxin type F light chain protease (Clostridium botulinum). Kind of assay: BoNT/F light chain protease inhibitors, confirmation, biochemical, flow cytometry, cherry pick 1 (AID 602140). The conditions noted are these: multiplex microsphere protease cleavage assay, at 10 µM, hits give high values. In general terms: Flow cytometry measures light scatter and fluorescence of single cells or particles in a stream.
For orientation: inhibition means the drop in the measured response relative to a control, in per cent. With `Brc1ccc2ncnc(NCc3cccnc3)c2c1`, the inhibition is -1.4%.
To `CCCSc1nc2sc3c(c2c(=O)n1-c1ccc(OC)cc1)CCN(C)C3` belongs 5.3%; to `Cc1ccc2[nH]cc(CCNC(=O)C3CCCCC3)c2c1`, 0.6%; to `CCOc1nnc(C)c2c(C)n(-c3cccc(Cl)c3)nc12`, 18.1%.
To `COc1cc2cc(CN(CCN3CCCC3)C(=O)Nc3ccccc3Cl)c(=O)[nH]c2cc1OC` belongs 0.8%; to `OC(c1ccc(Cl)cc1)C(CN1CCOCC1)c1ccccc1` (configuration not stated), 3.4%; to `COc1cc(C(=O)NCc2ccc3c(c2)cc(C)n3C)cc(OC)c1OC`, -4.7%.
To `COc1ccccc1CNC(=O)C1Cc2ccccc2C(=O)O1` (configuration not stated) belongs -1.3%; to `CC(C)Cc1nnc(NC(=O)CCC(=O)Nc2ccc3cn[nH]c3c2)s1`, -1.9%.
Regarding `O=S(=O)(NC1CCCCC1N1CCC(O)CC1)c1ccc(Cl)cc1` (configuration not stated), the inhibition was 2.2%.
In the case of `Cc1ccc(-c2nc(-c3cccnc3)sc2CC(=O)Nc2ccc(C)c(Cl)c2)cc1`, the inhibition was -18.6%.
The result for `Clc1ccc(-c2ncc3ccccn23)c(Cl)c1` reads -4.7%.
The result for `Nc1ccccc1Sc1cc(Cl)nnc1Cl` reads -1.4%; that for `CC1CCN(C(=O)c2ccc(S(=O)(=O)Cc3cc(F)ccc3F)c([N+](=O)[O-])c2)CC1`, 1.2%.
Regarding `COc1ccccc1-n1c(-c2cc(-c3ccco3)[nH]n2)n[nH]c1=S`, the inhibition is 4%.
The result for `Cc1cccc2cc3c(N)c(C(=O)N4CCCc5ccccc54)sc3nc12` reads 0.3%; that for `CC1CCc2c(sc3nc4n(c(=O)c23)CCS4)C1` (configuration not stated), -5.8%; that for `COCCn1nnnc1C(c1cc2ccc(OC)cc2[nH]c1=O)N1CCc2ccccc2C1` (configuration not stated), -9.6%.
The result for `Cc1cc(S(=O)(=O)NC2CCCC2)ccc1-n1cnnn1` reads 3.7%; that for `Cc1ccc(C(=O)COc2cccc(NC(=O)c3ccco3)c2)cc1`, -7.2%; that for `Cc1c(NC(=O)c2cccnc2)c(=O)n(-c2ccccc2)n1C`, 2.7%.
Turning to `CC(=O)c1cccc(NC(=O)N2CCCC2C(=O)NCCc2ccccc2)c1` (configuration not stated), the inhibition is 0%.

For the origin of these results see PubChem BioAssay AID602140 (NMMLSC, 2011).
